The sample as a whole holds a higher share of hits than the screen did.
IL1B secr inh – inhibitors of inflammasome signaling (IL-1 beta secretion); THP-1 LPS/ATP IL-1B secretion, AlphaLISA, 16 h; hits give low values; activity change, % at 57.5 µM; actives 4.7% (n = 360,000); AID 743279; in the data active means activity change below about -50%; inconclusive means mostly about -30% to -49%
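Secreted IL-1B measured by AlphaLISA bead assay after 16 h compound exposure of THP-1 cells; compounds (final up to 57.5 uM) added 1 h before LPS (250 ng/mL) and ATP (1.25 mM) stimulation; lower signal means less secretion.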
TDP1 cell noCPT – qHTS for Inhibitors of human tyrosyl-DNA phosphodiesterase 1 (TDP1): qHTS in cells in absence of CPT. DT40 Tdp1-/- hTDP1 cells, no CPT, ATP luminescence, 48 h. Potency, µM (series often up to 46.2 µM), most hits filed as inhibitors. actives 15% (n = 420,000); further: nearly all actives have a fitted effect of over 55% in size
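Growth kinetics read by CellTiter-Glo luminescence after ≥48 hr at 37 °C. Cells: DT40 Tdp1-/- stably carrying human TDP1, 400 per well, compound exposure in the absence of CPT (DMSO vehicle).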
HT1080 IDH1KD tx – toxicity to HT-1080 IDH1 knockdown cells (counter line) | HT-1080 IDH1 knockdown viability, ATP luminescence, 48 h | Potency, µM (highest dose often 46.1 µM), hits mostly cytotoxic | actives 2% (n = 360,000) | AID 686971
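After a 2 h attachment period, IDH1KD HT-1080 cells took pin-transferred compound for 48 h at 37 °C; ATP-based luminescence after 10 min room-temperature reagent incubation reported viability.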
HT1080NT lethal – kills 2HG-producing HT-1080-NT fibrosarcoma cells; actives 1.6% (n = 360,000); AID 686970; HT-1080-NT fibrosarcoma viability, CellTiter-Glo ATP luminescence, 48 h; Potency, µM (titrated, usually from 46.1 µM), usual class: cytotoxic;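 further: NT is the 2HG producing partner of a matched IDH1 knockdown line; nearly all actives have a fitted effect of over 55% in size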
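HT-1080-NT fibrosarcoma cells (2HG-overproducing), 750 cells/well in RPMI with 5% FBS, dosed after 2 h and incubated 48 h at 37C. CellTiter-Glo luminescence normalized to DMSO and no-cell wells; concentration-response curves fitted and classed.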
ALOX12 inh – blocks human arachidonate 12S-lipoxygenase | P18054 | purified 12hLO, xylenol orange hydroperoxide absorbance | Potency, µM (series often up to 108 µM), hits mostly inhibitors | actives 1.1% (n = 580,000)
Target sequence (P18054 whole entry, looked up): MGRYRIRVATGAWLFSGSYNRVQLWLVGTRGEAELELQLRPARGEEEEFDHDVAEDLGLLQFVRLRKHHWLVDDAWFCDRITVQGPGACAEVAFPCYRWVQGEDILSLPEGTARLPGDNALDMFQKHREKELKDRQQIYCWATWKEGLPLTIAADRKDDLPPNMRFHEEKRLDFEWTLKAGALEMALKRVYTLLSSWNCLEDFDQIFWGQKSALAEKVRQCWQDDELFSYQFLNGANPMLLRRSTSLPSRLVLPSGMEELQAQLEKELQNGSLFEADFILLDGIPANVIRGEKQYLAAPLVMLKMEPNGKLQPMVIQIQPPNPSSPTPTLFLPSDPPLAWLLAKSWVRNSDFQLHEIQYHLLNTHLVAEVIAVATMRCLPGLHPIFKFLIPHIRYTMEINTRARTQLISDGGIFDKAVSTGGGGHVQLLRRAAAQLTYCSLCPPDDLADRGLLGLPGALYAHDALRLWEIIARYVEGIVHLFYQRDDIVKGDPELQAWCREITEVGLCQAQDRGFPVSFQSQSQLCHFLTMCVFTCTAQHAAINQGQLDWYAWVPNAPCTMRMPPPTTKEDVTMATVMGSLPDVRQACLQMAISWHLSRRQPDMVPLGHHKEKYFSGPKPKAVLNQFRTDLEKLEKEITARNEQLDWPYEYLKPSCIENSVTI
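Hydroperoxide product was detected by ferrous iron/xylenol orange as the 573 to 405 nm absorbance ratio. Arachidonic acid at 40 uM (final) was turned over for 30 min at room temperature by 150 nM human 12hLO, pH 7.0 Hepes buffer, after 15 min compound preincubation.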
DT40 TDP1 CPT – growth inhibition of DT40 Tdp1-/-;hTDP1 cells with camptothecin (screen for TDP1 inhibitors). chicken DT40 Tdp1-/-;hTDP1 cells + 20 nM CPT, ATP luminescence, 48 h. Potency, µM (highest dose often 46.2 µM), hits mostly inhibitors. actives 12% (n = 420,000). AID 686979; further: nearly all actives have a fitted effect of over 55% in size
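Chicken DT40 Tdp1-/- cells stably complemented with human TDP1 were seeded at 400 cells/well in medium containing 20 nM camptothecin, exposed to pin-transferred compounds, and grown at 37 °C for at least 48 hr. Viability was read as ATP luminescence.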
Hits are given with their value; - = inactive; ? = inconclusive; . = no result given; [ ] = another dose, or the depositor's remark. Unless noted, the call rests on the fitted dose curve; in most records, active means well fitted curve in the direction sought with a large enough effect; inconclusive means small, poorly fitted or top-dose-only effect, or another doubt; inactive means no such curve, though single readings can be large; an effect the other way counts as inactive or inconclusive.

SMILES | IL1B secr inh | TDP1 cell noCPT | HT1080 IDH1KD tx | HT1080NT lethal | ALOX12 inh | DT40 TDP1 CPT
CCNC(=O)c1cc2c(c(-c3cccc(-c4ccccc4F)c3)n1)[C@@H](CCO)N(C(=O)CC)C2 | - | ? | - | - | ? | ?
O=C(CSCc1coc(-c2ccc(Cl)cc2)n1)NCCc1ccccc1 | . | . | . | . | - | .
Cc1ccc(CN(C)CC(=O)Nc2ccc3c(c2)CCC3)cc1 | -66.4 | ? | - | - | - | -
COc1ccc(OC)c(S(=O)(=O)Nc2ccc(-c3ccc4nncn4n3)cc2)c1 | - | 2.1µM | 16µM | 23µM | ? | 2.1µM
COc1ccc(C(=O)N2CCC3(CC2)N=C(c2ccc(C)cc2)NO3)cc1F | . | . | . | . | - | .
CCOc1cc(NC(=O)c2ccccn2)c(OCC)cc1NC(=O)c1ccc(C)cc1 | - | 3.26µM | - | - | - | 5.17µM
O=C(NC1CCCCCC1)C1CCN(S(=O)(=O)c2c(Cl)cccc2Cl)CC1 | - | 23µM | - | - | - | 23µM
CCCc1cc(=O)[nH]c(SCC(=O)Nc2sc(C(N)=O)c(C)c2C(=O)OCCOC)n1 | - | - | 2.6µM | 2.3µM | - | ?
Nc1nc(Sc2ccc([N+](=O)[O-])c3nonc23)c2[nH]cnc2n1 | -119 | 3.3µM | 1.8µM | 4.6µM | 32µM | 1.8µM
COc1ccc(-c2nc(CSc3nnc(C)n4c3cc3occc34)c(C)o2)cc1OC | . | 12µM | . | . | - | 10µM
O=C(O)CNC(=O)CNS(=O)(=O)Cc1ccccc1 | . | . | . | . | - | .
Cc1ccc(-c2nc3cccnc3s2)cc1NC(=O)C(C)C | . | - | . | . | - | -
Cc1ccc(NC(=O)CSC2=NN3CCCC(=O)N=C3S2)cc1Cl | - | 21µM | - | - | - | ?
CCCCOc1ccccc1-c1ccccc1CN1[C@@H](C(C)C)COCCS1(=O)=O | - | 18µM | ? | ? | ? | 16µM
CCOC(=O)C1=C(C)NC2=C(C(=O)c3ccccc32)C1c1ccc([N+](=O)[O-])o1 (stereo not drawn) | -66 | 16µM | - | - | 28µM | 23µM
COc1ccc(S(=O)(=O)Nc2ccc(NC(C)=O)cc2)cc1Cl | - | - | - | - | - | -
C#CCN(C[C@H]1[C@H](OC(=O)NCC2CCCCC2)[C@H](OC(=O)NCC2CCCCC2)C[C@@H](C(=O)OC)[C@H]1C(=O)OC)S(=O)(=O)c1ccc(C)cc1 | - | 2.9µM | - | - | - | 2.9µM
COc1cc(CC(=O)OCC(=O)Nc2sccc2C(N)=O)cc(OC)c1OC | - | 16µM | - | - | - | 29µM
COC(=O)c1cc(=O)n(Cc2cccs2)c(=Nc2ccccc2)s1 | - | - | - | - | - | -
Cc1ccc(Nc2nc(N)c3ccccc3n2)cc1Cl | -97 | ? | - | - | ? | 15µM
OC[C@@H]1CN(Cc2ccc(Cl)cc2)C[C@H](n2cnc3c(NC4CCCC4)ncnc32)O1 | - | ? | - | - | - | 21µM
Nc1nccnc1C(=O)NCC1Cc2ccccc2O1 (stereo not drawn) | . | . | . | . | - | .
O=C(CN1C(=O)C(=O)N(CCC2=CCCCC2)C1=O)c1c[nH]c2ccccc12 | -59 | ? | - | - | ? | -
CC1(C)CC2CC(C)(CN2C(=O)COC(=O)c2ccc(Cl)cc2N)C1 (stereo not drawn) | - | 23µM | - | - | - | -
CCc1ccccc1NC(=O)CCS(=O)(=O)c1ccc2c(c1)oc(=O)n2C | . | . | . | . | - | .
SMILES | IL1B secr inh | TDP1 cell noCPT | HT1080 IDH1KD tx | HT1080NT lethal | ALOX12 inh | DT40 TDP1 CPT
Cc1ccc([N+](=O)[O-])c(OCCN2CCc3ccccc3C2)c1 | - | - | - | - | ? | -
Cc1ccc(Cl)cc1N1CCN(C(=O)c2cnn(C)c2C2CCN(C(=O)OC(C)(C)C)CC2)CC1 | . | 5.8µM | . | . | - | 6.51µM
CC(C)NC(=O)N1CCN(c2cccc(C=O)c2)C(=O)C1 | . | . | . | . | -[12.5 µM] | .
O=C(CCn1ccn2nc3c(c2c1=O)CCCC3)Nc1cccc(OC(F)(F)F)c1 | . | . | . | . | - | .
CCOc1ccccc1NC(=O)C1CCN(S(=O)(=O)c2ccc3[nH]c(=O)ccc3c2)CC1 | . | - | . | . | - | -
CCNc1nc(NCC)n2c(SC(C(=O)Nc3cc(C)ccc3C)c3ccccc3)nnc2n1 (stereo not drawn) | ? | 12µM | ? | - | - | ?
Cn1ncc2c(C(=O)NC3CC3)cc(-c3ccc(F)cc3)nc21 | . | . | . | . | -[6.33 µM] | .
COc1ccc(S(=O)(=O)NCc2ccc(C(=O)N3CCN(c4ccccn4)CC3)cc2)cc1 | - | ? | - | - | ? | 8.91µM
COCc1nc(CCNC(=O)c2sc(C)nc2C)no1 | . | . | . | . | - | .
O=C(N/N=C/c1ccc(Cl)cc1Cl)c1n[nH]c2c1CCCC2 | - | 2.9µM | 6.5µM | 8.2µM | - | 2.9µM
CCOC(=O)c1ccc(NC(=O)c2c(NCc3cccs3)sc3c2CCCCC3)cc1 | . | 8.2µM | . | . | ? | 10.3µM
CN1CCN(c2ccc(-c3ccc4ccccc4n3)cc2)CC1 | -65.3 | 18.4µM | ? | ? | - | ?
COCCCNC(=O)c1c(N)n(-c2ccc3c(c2)OCO3)c2nc3ccccc3nc12 | - | ? | ? | ? | ? | ?
NNc1nc2c(-c3cccc(C(F)(F)F)c3)nnn2c2ccccc12 | - | - | 21µM | 21µM | - | -
COc1ccc(C2C(C(=O)NCCN3CCOCC3)c3ccccc3C(=O)N2C2CCCCC2)cc1 (stereo not drawn) | - | 5.2µM | - | - | - | 7.3µM
COc1ccc(NC(=O)CN(c2ccccc2F)S(=O)(=O)c2ccc(C)cc2)c(OC)c1 | - | 15µM | - | ? | ? | 16µM
N#Cc1ccc(CN2CCC(N3CCNC3=O)CC2)cc1 | . | . | . | . | -[12.5 µM] | .
CN(C)c1cccc(C(=O)NNC(=O)c2ccccc2F)c1 | . | . | . | . | - | .
C/C(=C\C(=O)c1ccc(C)cc1)Nc1cccc(O)c1 | - | ? | - | - | - | 18µM
COC(=O)CN1C(C(=O)c2ccccc2)=C(OC(=O)c2ccccc2)c2ccccc2S1(=O)=O | . | 26µM | . | . | - | 16µM
COc1cccc(-c2ccc(NC(=O)C3CCCN(Cc4cc(C(C)C)n[nH]4)C3)cc2)c1 (stereo not drawn) | . | . | . | . | - | .
CN(C(=O)COC(=O)Cc1n[nH]c(=O)c2ccccc12)C1(C#N)CCCCC1 | . | . | . | . | - | .
CCOc1ccccc1/C=N/NC(=O)c1cccc(S(=O)(=O)N(CC)CC)c1 | - | - | - | - | - | -
O=C1CCCN2N=C(SCC(=O)Nc3ccccc3C(F)(F)F)SC2=N1 | - | - | - | - | - | -
CCOc1ccccc1NC(=O)CCC(=O)Nc1ccccc1OCC | - | - | - | - | - | -
CCN(CC)C(=O)c1scc2c1OCCO2 | -56 | - | - | - | - | -
Cc1ccc(C)c(NC(=O)Cn2c(=O)n(-c3ccc(CC(=O)NC(C)C)cc3)c(=O)c3ccccc32)c1 | . | . | . | . | - | .
COCCOC(=O)C1=C(C)N=C2SC=C(CC(=O)NCCc3ccccc3)N2C1c1ccccc1 (stereo not drawn) | . | . | . | . | - | .

High-throughput results from PubChem BioAssay.
